AmpC inh no detg: AmpC beta-lactamase inhibition without detergent | 330,000 tested, 0.52% active | AmpC nitrocefin hydrolysis, absorbance 480 nm, 0.0001% Triton | Potency, µM (doses to about 57.1 µM), actives largely listed as inhibitors | P00811; active = well fitted curve in the direction sought with a large enough effect; inconclusive = small, poorly fitted or top-dose-only effect, or another doubt; inactive = no such curve, though single readings can be large; an effect the other way counts as inactive or inconclusive; note: nearly all actives have a fitted effect of over 20% in size
Target sequence (P00811 whole entry, looked up): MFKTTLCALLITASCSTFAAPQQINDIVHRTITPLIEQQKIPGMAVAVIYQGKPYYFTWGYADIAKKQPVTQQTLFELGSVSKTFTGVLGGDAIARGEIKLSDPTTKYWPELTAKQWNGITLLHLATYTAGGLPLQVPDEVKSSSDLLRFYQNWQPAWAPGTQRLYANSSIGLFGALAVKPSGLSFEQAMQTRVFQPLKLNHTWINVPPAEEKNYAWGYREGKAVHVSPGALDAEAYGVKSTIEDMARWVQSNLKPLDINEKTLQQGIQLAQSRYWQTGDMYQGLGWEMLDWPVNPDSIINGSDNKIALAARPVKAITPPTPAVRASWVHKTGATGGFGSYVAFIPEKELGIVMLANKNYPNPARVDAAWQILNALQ
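20 mM phosphate pH 7.0 + 0.01% (detergent screen) or 0.0001% Triton X-100; 5.3 nM AmpC reagent; cpd preinc 15 min RT; nitrocefin (800 uM stock) to start; A480 q20 s × 4 min; Activity was normalised to no-enzyme and no-compound control wells.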
NS1 inh: influenza NS1 inhibition; 270,000 tested, 0.4% active; Potency, µM (top dose mostly 46.1 µM); AID 2326; note: actives are rising curves; nearly all actives have a fitted effect of over 50% in size
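Growth recovery, yeast-based: influenza A NS1 expressed in S. cerevisiae causes slow growth, and suppressors are detected by OD600. The parent strain without NS1 is used as positive control.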
AmpC detergent: AmpC beta-lactamase inhibition with detergent present | P00811 | AmpC hydrolysis of nitrocefin, absorbance 480 nm, 0.01% Triton | Potency, µM (top dose mostly 114 µM), usual class: inhibitors | 370,000 tested, 0.041% active | AID 485294; active = well fitted curve in the direction sought with a large enough effect; inconclusive = small, poorly fitted or top-dose-only effect, or another doubt; inactive = no such curve, though single readings can be large; an effect the other way counts as inactive or inconclusive; note: nearly all actives have a fitted effect of over 25% in size
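20 mM phosphate pH 7.0 + 0.01% (detergent screen) or 0.0001% Triton X-100; 5.3 nM AmpC reagent; cpd preinc 15 min RT; nitrocefin (800 uM stock) to start; A480 q20 s × 4 min; Activity was normalised to no-enzyme and no-compound control wells.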
CHX counter: counter-screen hit for Shiga toxin inhibitors, cycloheximide; max response, %; cell reporter, cycloheximide protein synthesis inhibition counterscreen; AID 2314; 300,000 tested, 12% active; in the data active = max response mostly above about 13%, no sharp cut-off; inactive = mostly below about 14%; note: read at 38.3 µM for the half of the compounds with a filed dose
Shiga toxin inh: blocks Shiga toxin action in Vero cells; inhibition, % at 38.7 µM; AID 2315; 290,000 tested, 9.2% active; Vero cells, Shiga toxin protein synthesis inhibition reporter; in the data active = inhibition mostly above about 28%, no sharp cut-off; inactive = mostly below about 43%
Flu NS1 inh: validation of influenza NS1 protein function inhibitors; shares compounds with NS1 inh; influenza NS1 function cell assay, 15-point titration; activity change, negative = inhibition, % at 32.9 µM; 1,400 tested, under 10 active
Flu PR8 replic: influenza virus titer reduction, NS1 project; 95 tested, 30% active; shares compounds with NS1 inh; MDCK infected influenza A/PR/8/34, virus titer TCID50; hits give low values; virus titer (log TCID50), log10 TCID50 at 5 µM; call rule not given here
Numbers stand for hits; – = inactive; ? = inconclusive; · = no result shown. The sample as a whole holds a higher share of hits than the screen did. Unless noted, calls come from the whole dose curve.

SMILES | AmpC inh no detg | NS1 inh | AmpC detergent | CHX counter | Shiga toxin inh | Flu NS1 inh | others
CC(C)CCSc1nc2c(c(=O)[nH]c(=O)n2C)n1CCCc1ccccc1 | – | ? | – | – | – | –
C/C(=N\NC(=S)Nc1ccc(C)c(C)c1)c1ccc(N2CCOCC2)cc1 | – | 7.9µM | ? | 23 | 24 | ?
O=C(NCCCN1CCCC1=O)Nc1ccccc1Cl | – | – | – | – | – | ·
CC1=NN=C(c2ccc(N)cc2)c2cc3c(cc2C1)OCO3 | – | 35.5µM | – | · | · | –
CC(C)Oc1ccc(C(=O)N2CCN(c3nc4c(F)cc(F)cc4s3)CC2)cc1 | · | · | – | · | · | ·
CN1C(=O)C(c2nnc(Nc3cccc4ccccc34)s2)C2CC1(C)Oc1ccccc12 (stereo unspecified) | – | 11µM | – | – | – | –
COc1ccc(S(=O)(=O)N2CCOC2CNC(=O)C(=O)NCCc2c[nH]c3ccccc23)cc1C (stereo unspecified) | – | 14.1µM | – | – | – | –
CC1(C)Cc2c(sc3ncnc(NNC(=S)NCc4ccccc4)c23)CO1 | – | 11.2µM | – | – | – | –
O=C(Nc1cccc(S(=O)(=O)NC2=NCCCCC2)c1)c1cc(-c2ccc(Cl)cc2)nc2ccccc12 | ? | 11µM | – | – | – | –
CC1CC2OC2/C=C\C=C/C(=O)Cc2c(Cl)c(O)cc(O)c2C(=O)O1 (stereo unspecified) | · | · | · | – | – | ·
Cc1ccc(/C=N/NC(=O)CN(Cc2ccccc2)S(=O)(=O)c2ccc3c(c2)OCCO3)cc1 | – | 13µM | – | – | – | – | Flu PR8 replic=–
CN(N=O)c1cc(O)ccc1O | · | 18µM | · | – | – | ?
CC(C)CC(=O)NC(NC(=S)Nc1sc2c(c1C#N)CCCC2)C(Cl)(Cl)Cl (stereo unspecified) | – | 7.1µM | – | – | – | – | Flu PR8 replic=–
CCOC(=O)C1CCN(C2=C(NS(=O)(=O)c3ccc(Cl)cc3)C(=O)c3ccccc3C2=O)CC1 | – | – | – | – | – | ·
O=C(N/N=C/c1ccc([N+](=O)[O-])s1)c1ccccc1Br | – | – | – | – | – | ·
CCC1CC=CC2C1C(=O)N(Cc1ccccc1)C2c1ccc(C(F)(F)F)cc1 (stereo unspecified) | · | · | · | – | – | ·
CC(=O)N1CCC(N(CCCOC(C)C)C(=O)Nc2ccc(C)c(C)c2)CC1 | – | – | – | – | – | ·
CCOc1cc(C2NC(=O)NC(c3ccccc3)=C2C(=O)c2ccccc2)c(Br)cc1OCC(=O)O (stereo unspecified) | – | – | ? | – | – | ·
O=C(NNc1nc2cc3c(cc2s1)OCO3)c1ccc(F)cc1 | – | ? | ? | 24.2 | 68.1 | –
O=C(Cc1c[nH]c2ccccc12)Nc1nc2ccccc2[nH]1 | – | 11µM | – | 26 | 74 | –
O=C(NNc1nc(-c2ccccc2)cs1)c1ccco1 | – | 4µM | – | 12 | – | –
Cc1ccc(Cn2c(=O)c3ccccc3n3c(-c4ccccc4)nnc23)cc1 | · | · | – | · | · | ·
O=C(COc1ccccc1C(=O)Nc1ccccc1)c1ccc(F)cc1 | – | · | ? | – | – | ·
CN1CCN(CCOc2ccc(Cc3ccccc3)cc2)CC1 | – | – | ? | – | – | ·
COc1ccc(CN2CCN(C(=O)CCC(=O)Nc3nnc(CC(C)C)s3)CC2)cc1F | – | 2.24µM | – | – | – | ?
SMILES | AmpC inh no detg | NS1 inh | AmpC detergent | CHX counter | Shiga toxin inh | Flu NS1 inh | others
O=C(COC(=O)COc1ccc(Cl)cc1Cl)NC1CCCC1 | – | · | – | · | · | ·
Cc1cc(C)c(NC(=O)CSc2ccnc(=O)[nH]2)c(C)c1 | · | · | – | · | · | ·
O=C(Nc1nnc2n1CCS2)c1ccco1 | – | ? | – | – | – | –
CC1CC(C)CN(S(=O)(=O)N2CCC(C(=O)NCCc3ccccc3)CC2)C1 (stereo unspecified) | – | ? | ? | – | – | –
C=CCc1ccccc1OCc1nc2ccccc2n1CC | · | · | – | · | · | ·
CCCn1c(C)nc2c(c1=O)c1nc3ccccc3nc1n2CCC1=CCCCC1 | – | 2µM | – | – | – | ?
CC(C)CC(=O)NC(=S)Nc1cc(C(F)(F)F)ccc1N1CCOCC1 | – | – | – | – | – | ·
C[C@@H]1O[C@H](O[C@@H]2C(O)[C@H](O)[C@@H](CO)O[C@H]2Oc2cc(O)c3c(=O)cc(-c4ccc(O)cc4)oc3c2)[C@H](O)[C@H](O)[C@H]1O (stereo partly specified) | · | · | · | – | – | ·
CC(=O)N1CCN(Cc2nc3cc(NC(=O)c4ccccc4Cl)ccc3n2C)CC1 | – | – | – | – | – | ·
Nc1ncnc(Nc2cccc(F)c2)n1 | – | – | – | – | – | ·
Cc1ccc(N(CC(=O)N/N=C/c2ccco2)S(=O)(=O)c2ccccc2)cc1 | – | 11µM | – | – | – | – | Flu PR8 replic=–
COc1ccc(OC)c(/C=N/NC(=O)Cc2nc3ccccc3[nH]2)c1 | – | 2µM | – | – | – | –
CCC(=O)Nc1ccc(N2CCN(C(=O)c3ccco3)CC2)c(Cl)c1 | – | – | – | – | – | ·
CC(C)C(=O)Nc1cccc(NC(=O)c2cccc(F)c2)c1 | – | – | – | – | – | ·
CC(C)(C)c1nnc(N/N=C/c2ccccc2)n(N)c1=O | – | ? | – | 11.0 | – | ?
COC(=O)C1=C(C)N2C(=O)CSC2=NC1c1ccc2c(c1)OCO2 (stereo unspecified) | – | 12.6µM | – | – | – | –
C=CCOc1ccc(CC(=O)O)cc1Cl | · | · | · | – | – | ·
COc1ccc(-c2nnc(SC(C(=O)c3c[nH]c4ccccc34)c3ccccc3)n2N)cc1OC (stereo unspecified) | – | 20µM | – | – | – | ?
CN(C)/C=C1\SC(=S)N(c2ccc(Br)cc2)C1=O | – | ? | – | 34 | 46 | –
COc1cccc(-c2ncc3ccccc3c2COC(=O)c2ccc(C(C)(C)C)cc2)c1 | – | · | – | · | · | ·
O=C(COC(=O)c1cccc(S(=O)(=O)N2CCOCC2)c1)Nc1nc(-c2ccccc2Cl)cs1 | – | 11µM | – | 28 | 93 | ?
COCC(C)N=C1NN=C(c2c[nH]c3ccccc23)CS1 (stereo unspecified) | – | ? | – | 64 | 53 | –
COc1cccc(C2CC(=O)Nc3c2c(=O)nc2c(C)cccn32)c1 (stereo unspecified) | · | · | – | · | · | ·
Cc1cc(C)nc(OC(C(=O)O)C(OCC(C)C)(c2ccccc2)c2ccccc2)n1 (stereo unspecified) | – | 6.3µM | – | – | – | –
O=C(NCc1ccccc1F)C1CCCN1S(=O)(=O)c1ccc(F)cc1 (stereo unspecified) | – | – | – | – | – | ·
